Assay results published in PubChem BioAssay AID1159580 (chemical genetic matrix, 2015).
The campaign covered roughly 5,500 compounds. About 2,000 (36%) were called active. Inconclusive results (about 18%) are left out. No stated cut-off is given here; in the data, active means normalized growth mostly below about 0.91 (no sharp cut-off); inconclusive means no clear call, values can overlap the other calls; inactive means mostly above about 0.92. The list shows a part of the results.

Assay: chemical genetic growth profiling, strain panel (AID 1159580);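 further: tested at 20 µM; growth read once vehicle control cultures reached saturation at 30 °C; 1 = growth at the plate median or of vehicle wells; lower values mean less growth of the strain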
Conditions: S. cerevisiae deletion strains, growth OD

Measured: normalized growth

CN1CCN(C(c2ccccc2)c2ccc(Cl)cc2)CC1 (stereo not drawn)
inactive: locus YHR030C, strain SLT2, active compounds read low 0.974 | locus YHR079C, strain IRE1, active compounds read low 0.986 | locus YJL095W, strain BCK1, active compounds read low 0.974 | locus YJR066W, strain TOR1, active compounds read low 0.979 | locus YLR113W, strain HOG1, active compounds read low 0.962 | locus YNL183C, strain NPR1, active compounds read low 0.914 | locus YOR231W, strain MKK1, active compounds read low 0.981 | locus YPL256C, strain CLN2, active compounds read low 0.951
